Compounds with a hit are over-represented: about 1.1% of the library has one in this group of screens.
NCOA2 inhibitor: inhibits human steroid receptor coactivator 2. Q15596. HEK293 GAL4-SRC2 luciferase reporter, luminescence. inhibition, % at 9 µM. hit rate 0.17% among 370,000. AID 651957;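 active means inhibition above the mean inhibition of all tested compounds plus 3 SD, set per campaign, cut at about 52% in these data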
GalR3 antagonist: blocks the human galanin receptor 3; O60755; HEK293 GalR3-CNG cAMP membrane potential fluorescence; galR3 body fused to GalR1 C-terminus; inhibition, % at 3 µM; hit rate 0.44% among 360,000; AID 651719;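 active means inhibition above the screen-wide average plus 3 SD, cut at about 13% in these data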;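 further: forskolin and galanin both at EC90 stimulate the cells; cAMP rise reported by CNG channel membrane potential dye signal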
SRC3 inh: human NCOA3 inhibition; HEK293 GAL4-SRC3 luciferase reporter, luminescence; inhibition, % at 3.6 µM; hit rate 0.17% among 360,000; AID 588352;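 active means inhibition above a per-campaign cutoff, the mean of all compounds plus 3 SD, cut at about 60% in these data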;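 further: higher means less SRC3-driven luciferase light from the GAL4 reporter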
NCOA1 inh: human NCOA1 inhibition; HEK293 GAL4-SRC1 luciferase reporter, luminescence; Q15788; hit rate 0.12% among 360,000; inhibition, % at 3.6 µM;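 active means inhibition above the campaign mean plus 3 SD, with each screening campaign given its own cutoff, cut at about 60% in these data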
NR2F2 inh: inhibitors of human COUP-TFII (NR2F2); P24468; HEK293T NGFI-A luciferase reporter, luminescence; inhibition, % at 8.6 µM; hit rate 0.7% among 370,000; AID 686940;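 active means inhibition above a per-plate cutoff, mean inhibition of test wells between control levels plus 3 SD, cut at about 38% in these data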;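 further: cells cotransfected with COUP-TFII expression vector driving the NGFI-A reporter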
Target sequence (P24468 whole entry, looked up): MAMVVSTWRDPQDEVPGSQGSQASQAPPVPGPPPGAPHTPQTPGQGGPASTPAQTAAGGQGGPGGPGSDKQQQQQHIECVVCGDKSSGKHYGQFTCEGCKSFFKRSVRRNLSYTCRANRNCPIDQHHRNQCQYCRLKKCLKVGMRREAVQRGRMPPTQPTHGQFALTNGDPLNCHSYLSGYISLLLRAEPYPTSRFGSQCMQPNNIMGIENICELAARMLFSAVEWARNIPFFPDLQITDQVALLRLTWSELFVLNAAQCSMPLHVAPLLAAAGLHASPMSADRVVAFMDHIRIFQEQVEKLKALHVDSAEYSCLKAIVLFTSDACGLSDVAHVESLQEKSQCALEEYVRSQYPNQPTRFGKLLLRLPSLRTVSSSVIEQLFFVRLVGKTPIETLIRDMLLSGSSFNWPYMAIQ
NR5A2 inv ag: NR5A2 inverse agonism in reporter assay; O00482; HEK293T StAR-luciferase reporter, LRH-1 transfected, 24 h; hit rate 0.13% among 360,000; AID 602396; inhibition, % at 3.6 µM;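 active means inhibition above the mean inhibition of all tested compounds plus 3 SD, cut at about 73% in these data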
GalR3 antag conf: confirmation of human galanin receptor 3 antagonists | AID 652245 | HEK293 GalR3 CNG cAMP biosensor, membrane potential fluorescence; galR3 fused to GalR1 carboxy tail; challenged with forskolin and galanin at EC90 | hit rate 59% among 1,600 | shares compounds with GalR3 antagonist | inhibition, % at 3 µM;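 active means inhibition above the primary screen's cutoff, the mean inhibition of all screened compounds plus 3 SD, cut at about 13% in these data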
HEK-CNG parental: parental cell agonism counter-screen for GalR3 antagonists | HEK293-CNG parental cells, cAMP membrane potential fluorescence; normalised: DMSO wells 0%, forskolin wells 100% | hit rate 10% among 1,600 | shares compounds with GalR3 antagonist | AID 652268 | activation, % at 3 µM; in the data active means activation above about 1.3%
A number is an active result; - = inactive; . = no result shown.

SMILES | NCOA2 inhibitor | GalR3 antagonist | SRC3 inh | NCOA1 inh | NR2F2 inh | NR5A2 inv ag | GalR3 antag conf | HEK-CNG parental
COc1cc2c3c(c1)C(C)CC(C)(C)N3C(=O)C2=O (stereo unspecified) | - | 22 | - | - | - | - | 23 | -
COc1ccc(C(NC(C)=O)c2nccc3cc(OC)c(OC)cc23)cc1OC (stereo unspecified) | - | 23.1 | - | - | - | - | - | -
COc1cc2c(cc1OC)-c1cc(Nc3ccccc3C)nc(=O)n1CC2 | - | 46 | - | - | - | - | 53 | -
O=C(NCCCl)NNc1c(Cl)cc(Cl)cc1Cl | - | 26 | - | - | - | - | 13 | -
COC(=O)C[C@H]1CC[C@@H]2[C@H](COc3ccc(NC(=O)C(C)C)cc3C(=O)N2C)O1 | - | . | . | . | - | . | . | .
CC(C)(C)OC(=O)N1CCC[C@@H]1C(=O)N1CCC[C@@H]1C(=O)NCc1ccccc1 | - | - | . | . | - | . | . | .
O=C(NC1CCCCC1c1ccccc1)c1ccccc1 (stereo unspecified) | - | 16.0 | - | - | - | - | - | -
COc1ccc(-c2cnc3c(NC=O)cc(-c4ccccc4)cn23)cc1OC | - | 44 | - | - | - | - | 15 | -
Cc1nnc(SCc2nnc(-c3cccs3)o2)n1Cc1ccccc1 | - | - | - | - | - | - | . | .
CC(C)(C)C(=O)c1c(N)[nH]c(C(=O)c2ccccc2)c1-c1ccc([N+](=O)[O-])cc1 | - | - | . | . | - | . | . | .
CC(NCc1ccco1)C(=O)N1CCOCC1 (stereo unspecified) | - | . | . | . | - | . | . | .
Cc1ccc(S(=O)(=O)N2CCN(CCO)CC2)cc1-c1nnc2c3ccccc3c(C)nn12 | - | 30 | - | - | - | - | 43 | 2.9
CCOC(=O)c1c(C)[nH]c(C(=O)COC(=O)/C=C/c2cccc(OC)c2OC)c1C | - | - | - | - | - | - | . | .
O=C(COC(=O)c1ccc([N+](=O)[O-])s1)NC(c1ccccc1)c1ccccc1 | - | 22 | - | - | - | - | - | -
COC(=O)CSc1nnc(-c2ccc(NS(=O)(=O)c3ccc(C)c(C)c3)cc2)o1 | - | . | . | . | - | . | . | .
O=C(CN1CCc2onc(-c3ccc(-n4cc(COc5ccc([N+](=O)[O-])cc5)nn4)cc3)c2C1=O)N1CCOCC1 | - | . | . | . | - | . | . | .
CCCCc1c(-c2ccccc2OC)ncn1Cc1ccc(C)cc1 | - | - | . | . | - | . | . | .
O=C1/C(=C/c2cccc([N+](=O)[O-])c2)CCc2ccccc21 | - | 16 | - | - | - | - | - | -
COc1ccc([C@H]2C=C(C(=O)O)O[C@@H](OCCCCO)C2)cc1 | - | 17.5 | - | - | - | - | - | -
CCOc1ccc(-n2c(SCC(=O)Nc3ccc(S(=O)(=O)Nc4nccs4)cc3)nnc2-c2ccco2)cc1 | - | . | . | . | - | . | . | .
CCNC(=O)Nc1ccc2c(c1)C(=O)N(C)[C@H]1CC[C@H](CC(=O)N[C@H](C)c3ccccc3)O[C@@H]1CO2 | - | . | . | . | - | . | . | .
CN1CCN(C(=S)C(=O)Nc2ccc(Br)cc2)CC1 | - | 40 | - | - | - | - | - | -
Cc1ccc(S(=O)(=O)N2CCN(C)CC2)cc1-c1nnc2c3ccccc3c(C)nn12 | - | 40 | - | - | - | - | 49 | -
COc1ccc(NC(=O)O/N=C/c2c(C)nn(C(C)(C)C)c2C)cc1 | - | - | - | - | - | - | . | .
Cc1nnc(N/N=C/c2ccc([N+](=O)[O-])cc2)n1N | - | 15 | - | - | - | - | - | -
SMILES | NCOA2 inhibitor | GalR3 antagonist | SRC3 inh | NCOA1 inh | NR2F2 inh | NR5A2 inv ag | GalR3 antag conf | HEK-CNG parental
CCOC(=O)c1csc(NC(=O)C2CCCN(S(=O)(=O)c3ccccc3[N+](=O)[O-])C2)n1 (stereo unspecified) | - | . | . | . | - | . | . | .
CCOC(=O)N(C)[C@H]1C[C@H]2c3cc(-c4ccccc4C)ccc3CCN2C[C@H]1[C@H](C)O | - | 95.0 | . | . | 61.1 | . | - | -
COc1ccc(-c2nc(C#N)c(NCc3ccc(C)cc3)o2)cc1OC | - | 22.6 | - | - | - | - | 20.3 | -
Oc1c(Br)cc(Br)cc1C=NCc1ccc(F)cc1 | - | 34 | - | - | - | - | - | -
COc1ccc(-c2cnc3c(NC=O)cc(-c4cccc(NS(C)(=O)=O)c4)cn23)cc1OC | - | 59 | - | - | - | - | 43 | -
O=C(NN=C(c1ccccc1)c1ccccn1)c1ccccc1 | - | 13 | - | - | - | - | 39 | -
Cc1ccccc1C(=O)N1CCC(Oc2cccnc2)CC1 | - | . | . | . | - | . | . | .
COc1ccc(C(=O)NC2CCCN(Cc3ccccc3F)C2)c(OC)c1OC (stereo unspecified) | - | 16 | - | - | - | - | - | -
COc1ccc(C)cc1S(=O)(=O)N1CCc2ccccc2C1 | - | - | - | - | - | - | . | .
O=C1CCC(C(=O)OCC(=O)c2ccccc2)N1 (stereo unspecified) | - | - | - | - | - | - | . | .
C=C1C(=O)C23CCC4C(C)(C(=O)OC)CCCC4(C)C2CCC1(O)C3 (stereo unspecified) | 68.2 | 37.3 | - | - | 78.4 | - | 48.4 | 1.6
CCOc1ccc2[nH]c(SCC(=O)OC)c([N+](=O)[O-])c2c1 | - | 20 | - | - | - | - | 17 | -
CCn1c2ccccc2c2cc(C=NNC(=O)CSc3nc4ccccc4c(=O)n3-c3ccccc3)ccc21 | - | . | . | . | - | . | . | .
CC(=NNC(=O)CSc1nnc(-c2ccc(C(C)(C)C)cc2)n1-c1ccccc1)c1cccc2ccccc12 | - | . | . | . | - | . | . | .
CCOC(=O)c1c(C)[nH]c(C(=O)COC(=O)[C@H](C)NC(=O)c2ccccc2Cl)c1C | - | 17.9 | - | - | - | - | 14.1 | -
CCCCCCCCNC(=O)C1CSCCS(=O)(=O)N1Cc1ccc(OC)cc1 (stereo unspecified) | - | . | . | . | - | . | . | .
CCOCCCNC(=S)N1CCN(Cc2ccc3c(c2)OCO3)CC1 | - | 15 | - | - | - | - | - | -
O=C1CCC[C@H]2C[C@H](NCc3cccc(F)c3)CC[C@]23CCCN13 | . | . | . | . | - | . | . | .
COc1cc(C(C)=O)ccc1OCC(=O)Nc1ccc(S(=O)(=O)N2CCCCC2)cc1 | - | - | - | - | - | - | . | .
COC(=O)[C@H](CC(C)C)N(CCc1cn(Cc2ccccc2)nn1)S(=O)(=O)c1ccccc1Br | - | . | . | . | - | . | . | .
c1ccc(-c2cc(-c3nnc4sc(Cc5cccs5)nn34)[nH]n2)cc1 | - | . | . | . | - | . | . | .
